# Hits are enriched below; roughly 11% of the tested compounds scored in any of these assays.
# ALOX12 inhib – blocks human 12-lipoxygenase activity; Potency, µM (highest dose often 57.1 µM), without a hit: at the highest dose activity change, negative = inhibition, most hits filed as inhibitors; 0.12% of 150,000 active; AID 1452; P18054; purified 12-hLO, xylenol orange hydroperoxide absorbance; further: potency means the concentration at half of the fitted maximal effect; nearly all actives have a fitted effect of over 55% in size
#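 150 nM 12hLO, 25 mM Hepes pH 7.0 + 0.01% Triton X-100; cpd preinc 15 min RT; 40 uM arachidonic acid, 30 min RT; Fe-XO 30 min; A573/A405 ratio as read-out.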
# ALDH1A1 inh – blocks purified human ALDH1A1 activity; P00352; Purified ALDH1A1, NADH fluorescence, propionaldehyde substrate; Potency, µM (series often up to 75.3 µM), for inactives: at the top dose activity, negative = inhibition, most hits filed as inhibitors; 7.3% of 220,000 active; AID 1030; active means well fitted inhibition curve with a large enough effect, not every such curve was filed as active; inconclusive means small, poorly fitted or top-dose-only effect, or another doubt; inactive means no such curve, though single readings can be large or run the other way;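 further: potency means the concentration at half of the fitted maximal effect; plate controls were no enzyme wells and a reference inhibitor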
# IMPase inh – membrane-permeable compound that blocks inositol monophosphatase | CHO-M1 cells, IP1 accumulation, HTRF TR-FRET ratio | inhibition (IP1 accumulation), % at 46.1 µM | 120,000 tested, under 10 active | AID 901; active means well fitted curve in the direction sought with a large enough effect in the signal ratio, not every such curve was filed as active; inconclusive means small, poorly fitted or top-dose-only effect, or a change in a side signal; inactive means no such curve, though single readings can be large or run the other way; the % refers to the signal ratio;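 further: cells stimulated with carbachol in lithium chloride buffer; plate controls were DMSO basal wells for no effect and reference inhibitor wells for full effect; higher means more IMPase inhibition seen as more IP1 and lower FRET ratio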
# Target sequence (P97697 whole entry, looked up): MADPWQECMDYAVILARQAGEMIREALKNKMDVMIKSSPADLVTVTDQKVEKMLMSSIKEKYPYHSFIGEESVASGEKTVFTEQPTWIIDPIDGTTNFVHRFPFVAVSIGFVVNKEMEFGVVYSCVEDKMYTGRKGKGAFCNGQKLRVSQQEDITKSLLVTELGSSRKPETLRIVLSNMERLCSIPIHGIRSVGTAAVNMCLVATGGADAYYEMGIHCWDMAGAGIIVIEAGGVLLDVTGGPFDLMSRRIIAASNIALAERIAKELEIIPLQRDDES
#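 Cellular IMPase inhibition is scored as a rise in cytosolic IP1, detected by competitive TR-FRET between d2-labelled IP1 and a europium anti-IP1 antibody. M1-expressing CHO cells were stimulated with carbachol for 30 min at 37C, with lithium (50 mM LiCl) present in the buffer.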
# PNC inhibitor – inhibitors of perinucleolar compartment assembly | AID 2417 | PC3M PTB-GFP, PNC prevalence imaging, 16 h; hits give low values | 3.1% of 140,000 active | activity change (PNC), negative = inhibition, % at 10 µM;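 active means readout at or below -70, meaning at least 70% loss of cells showing the perinucleolar compartment, a nuclear body marking cancer cells; inconclusive means readout between -30 and a set limit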;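 further: plate controls were DMSO wells for no effect and camptothecin positive control wells for full effect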
#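 Read-out is percentage of cells bearing a perinucleolar compartment, from automated 20x imaging of fixed, Hoechst-stained PC3M PTB-GFP cells. Cells were seeded 4 h, then exposed 16 h to compound (23 nl of library stock) in duplicate plates.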
# HPGD inh – blocks human HPGD enzyme activity; P15428; purified HPGD, NADH fluorescence kinetic, PGE2 substrate; Potency, µM, for inactives: top-dose activity change, negative = inhibition, actives largely listed as inhibitors; 4.3% of 150,000 active; AID 894; active means well fitted inhibition curve with a large enough effect, not every such curve was filed as active; inconclusive means small, poorly fitted or top-dose-only effect, or another doubt; inactive means no such curve, though single readings can be large or run the other way; further: potency means the concentration at half of the fitted maximal effect
# Target sequence (P15428 whole entry, looked up): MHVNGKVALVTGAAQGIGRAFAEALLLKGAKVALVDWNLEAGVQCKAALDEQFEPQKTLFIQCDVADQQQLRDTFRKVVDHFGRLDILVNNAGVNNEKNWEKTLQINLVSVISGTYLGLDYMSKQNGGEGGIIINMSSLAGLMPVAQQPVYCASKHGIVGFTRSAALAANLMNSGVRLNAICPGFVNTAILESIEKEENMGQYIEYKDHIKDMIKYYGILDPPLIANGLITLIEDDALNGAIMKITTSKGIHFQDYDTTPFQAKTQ
#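 NADH formation kinetics: reaction with 30 uM PGE2 and 1 mM NAD+ (final), 20 nM enzyme, Tris-HCl pH 8 with Tween 20, after 15 min compound preincubation at room temperature. Fluorescence change, last versus first of five reads.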
# IMPase Li inh – IMPase inhibition in cells with lithium potentiation. CHO-M1 cells, IP1 TR-FRET (IP-One), carbachol + lithium. Potency, µM (doses to about 59.4 µM), inactives show at the top dose activity, negative = IMPase inhibition, hits mostly inhibitors. 0.35% of 210,000 active;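 further: IP1 builds up when IMPase is blocked and the TR-FRET signal falls; potency means the concentration at half of the fitted maximal effect; plate controls were basal vehicle for no effect and high inhibitor control for full effect; nearly all actives have a fitted effect of over 50% in size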
#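 IP1 accumulation measured by competitive TR-FRET in lysed CHO-M1 cells after 30 min compound exposure at 37C, with a small lithium addition to potentiate weak responses. Hill-equation AC50 from ratio and donor-channel data.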
# Starred values were filed as active, the others as inactive; ? = inconclusive; / = not tested or not shown; [ ] = another dose, or the depositor's remark. Unless noted, the call rests on the fitted dose curve; in most records, active means well fitted curve in the direction sought with a large enough effect; inconclusive means small, poorly fitted or top-dose-only effect, or another doubt; inactive means no such curve, though single readings can be large; an effect the other way counts as inactive or inconclusive. Unless noted, on the % scale 0 is the no-effect control and ±100 the full control effect.
SMILES,ALOX12 inhib,ALDH1A1 inh,IMPase inh,PNC inhibitor,HPGD inh,IMPase Li inh
O=c1cnc2cnc(Oc3cccc(Cl)c3)nc2n1Cc1ccc(F)cc1,-10.2%,-1.8%,/,/,-14.3%,-3.3%
Fc1ccc(CSc2ccc(-c3ccco3)nn2)cc1,0.2%,?,2.0,-10.4,-8.1%,-1.2%
COc1cccc(C(=O)NN2C(=O)C3C4C=CC(O4)C3C2=O)c1 (configuration not stated),-4.1%,14.1µM*,5.1,-11.5,1.8%,14.9%[38.3 µM]
Cc1ccc(NC(=O)c2cc(=O)c3ccccc3o2)cc1S(=O)(=O)N1CCCCC1,/,31.6µM*,/,/,/,18.2%
CCCCn1c(NS(=O)(=O)c2ccccc2)c(S(=O)(=O)c2ccc(C)cc2)c2nc3ccccc3nc21,0.2%,?,?,?,?,-9.0%
Cc1ccc(S(=O)(=O)NC2CCCC2)cc1C,2.0%,?,-0.3,36.5,-22.6%,12.6%[38.3 µM]
O=C(NC(=S)Nc1ccc(N2CCOCC2)c(Cl)c1)c1cccs1,/,-87.7%,/,/,/,2.3%
CC[C@H](C)[C@H]1O[C@]2(CC[C@@H]1C)C[C@@H]1C[C@@H](C/C=C(\C)[C@H](O[C@@H]3C[C@H](OC)[C@H](O[C@@H]4C[C@H](OC)[C@@H](O)[C@H](C)O4)[C@H](C)O3)[C@@H](C)/C=C/C=C3\CO[C@@H]4[C@H](O)C(C)=C[C@@H](C(=O)O1)[C@]34O)O2,/,-16.5%,/,/,/,17.0%
COc1cccc(/C=N/NC(=O)c2cc(-c3ccc(C)cc3)n[nH]2)c1O,-3.2%,-0.7%,/,/,39.8µM*,/
COc1ccc(S(=O)(=O)O/N=C2\CCSc3ccc(C)cc32)cc1,1.2%,7.08µM*,2.2,14.7,-7.3%,60.2%[38.3 µM]
CCCCCCn1c(C(C)NC(=O)c2ccco2)nc2ccccc21 (configuration not stated),-0.1%,5.01µM*,13.7,16.7,-7.0%,36.8%[38.3 µM]
Cc1ccc(-n2nnnc2SCC(=O)N2CCc3ccccc3C2)c(C)c1,-10.9%,?,-1.8,?,-9.8%,27.9%[38.3 µM]
CCOC(=O)c1cn(Cc2cccc(Cl)c2)nn1,1.0%,1.0%,/,-113.8*,-5.6%,-8.7%
O=C1C2C3C=CC(C3)C2C(=O)N1c1ccc2ccccc2n1 (configuration not stated),-0.8%,-4.8%,6.1,?,-18.4%,9.3%
Cc1ccc(-c2nnc(Nc3ccc(OCC(N)=O)cc3)c3ccccc23)cc1S(=O)(=O)N(C)C,/,/,0.3,/,/,/
CCCC(=O)NCCc1c2n(c3ccc(OC)cc13)Cc1ccccc1-2,6.9%,?,-7.4,/,?,-10.4%
O=S(=O)(NCCOCC(F)(F)F)c1ccc2oc3ccccc3c2c1,-0.6%,8.91µM*,8.5,16.9,?,2.6%[38.3 µM]
Cn1ccnc1SCC(=O)NC12CC3CC(CC(C3)C1)C2,-0.7%,?,6.6,-126.5*,-16.1%,-3.2%[38.3 µM]
COc1ccc(-c2cc(C(=O)Oc3ccc(Br)cc3)c3ccccc3n2)cc1,/,/,0.6,/,/,/
COc1ccc(NCC(=O)N/N=C/c2c(C)nn(Cc3ccccc3)c2Cl)cc1,-4.2%,15.8µM*,/,-5.4,?,6.7%
O=C(NCC1CCCO1)c1ccc(N2CCCCC2)nc1 (configuration not stated),0.1%,?,-3.2[1.84 µM],6.7,14.1µM*,47.1%[38.3 µM]
COC(=O)c1ccc(C(NC(=O)OCc2ccccc2)/C(=C/[C@@H](C)C(=O)N(C)C)c2cccnc2)cc1 (some centres not stated),2.3%,-1.5%,/,/,-0.1%,0.1%
CN(C(=O)c1cccc(Nc2ccc(-c3ccc4c(c3)OCCO4)nn2)c1)C1CCCCC1,-6.1%,25.1µM*,8.5,-21.8,?,18.5%
O=C(COc1ccc(S(=O)(=O)N2CCCCC2)cc1)NCc1ccncc1,1.0%,22.4µM*,12.3,-22.4,-13.9%,0.1%[38.3 µM]
CC1(C)NC(=O)N(CCCCOc2cccc(C(F)(F)F)c2)C1=O,-0.5%,3.9%,4.3,?,-13.7%,0.2%[38.3 µM]
SMILES,ALOX12 inhib,ALDH1A1 inh,IMPase inh,PNC inhibitor,HPGD inh,IMPase Li inh
CC(=O)c1cccc(NC(=S)NC(=O)CC(C)C)c1,-4.0%,4.1%,-1.3,15.6,15.8µM*,22.8%[38.3 µM]
COc1ccc(NC(=O)CSC2=Nc3ccccc3C3=NC(CCC(=O)NCc4ccc(F)cc4)C(=O)N23)cc1Cl (configuration not stated),/,/,-5.0,/,/,/
COc1ccc(C(=O)C(C)Oc2cccc(NC(=O)c3cccc([N+](=O)[O-])c3)c2)cc1 (configuration not stated),-4.2%,-9.3%,/,-1.0,-17.3%,2.7%
CC(C)CCn1c(=O)c2ccccc2n2c(CCl)nnc12,/,25.1µM*,/,/,/,6.0%
CC(=O)N1CCN(c2nc(N)c(C#N)c(CC#N)c2C#N)CC1,/,1.2%,/,/,/,/
O=S(=O)(c1ccccc1)N1CCC2(CCCN(c3ncccn3)C2)CC1,2.7%,-4.1%,/,/,-14.3%,6.4%
Cc1ccc([N+](=O)[O-])c(OCCCN2CCCCCC2)c1,/,?,/,/,/,17.6%
CCN(CC)CCCN1C(=O)C(=O)/C(=C(/O)c2ccc3c(c2)OCCO3)C1c1ccco1 (configuration not stated),-12.1%,-5.1%,-12.7,20.1,-17.7%,-8.9%[38.3 µM]
O=C(N=c1ccn(-c2nc3ccccc3nc2NS(=O)(=O)c2ccc(Cl)cc2)cc1)c1ccccc1Cl,/,0.631µM*,/,/,/,/
O=C(O)c1ccc(CSc2nc(-c3ccc(Cl)cc3)cc(C(F)(F)F)n2)cc1,-1.5%,2.0%,-0.7,18.4,12.6µM*,38.3%[38.3 µM]
N[C@H](C(=O)O)[C@H](OCc1ccccc1)C(=O)O,-2.8%,-1.9%,-1.1,/,-4.0%,7.6%
CCNC(=O)c1sc(=S)n(-c2ccc(C)cc2)c1N,-10.0%,12.6µM*,3.7,15.2,35.5µM*,-7.4%[38.3 µM]
C[N+]1(Cc2ccccc2)CCC(C(=O)OCC2CCCC2)CC1 (configuration not stated),/,2.4%,/,/,/,23.5%
COc1ccc(OCC(=O)Nc2cccc(-c3nc4ccccc4o3)c2)cc1,-0.4%,?,-1.4,35.0,?,-3.2%[38.3 µM]
CC(=O)OCC1C2CC[C@H]3C(OCc4ccc(F)cc4C(F)(F)F)OC[C@]4(C)[C@H]3C2=C(CN4C(=O)OC(C)(C)C)[C@H](C)C1COC(C)=O (some centres not stated),-4.8%,-8.3%,/,/,-1.4%,-3.5%
Cc1ccc(/C=N/NC(=O)CSc2nc3ccccc3s2)o1,-2.3%,11.2µM*,/,-2.8,14.1µM*,8.4%
COc1ccccc1CN1CCCC2(CCN(C(=O)c3cc(C(F)(F)F)cc(C(F)(F)F)c3)CC2)C1,0.6%,10.6%,/,/,-3.5%,27.9%
COc1ccccc1-c1nnc(SC/C(O)=C(\C#N)c2nc3ccccc3[nH]2)n1C1CCCCC1,5.5%,?,/,35.9,35.5µM*,8.2%
COc1ccc(NCc2nnc(SCC(=O)Nc3cc(C(F)(F)F)ccc3Cl)o2)cc1,-11.7%,28.2µM*,9.9,-18.3,-14.0%,1.1%[38.3 µM]

# Assay outcomes (PubChem BioAssay)
